Data reported in PubChem BioAssay AID1963321 (National Center for Advancing Translational Sciences (NCATS), 2024).
Records with an inconclusive call do not appear. Activity calls are given as the source filed them. Calls follow the shape of the full dose curve.

target: cAMP-dependent protein kinase catalytic subunit alpha (Homo sapiens) (UniProt P17612); assay: Protein Kinase A (PKA-HiBiT) enzymatic inhibition screen - Functional assay; conditions: luminescence; series mostly up to 57.5 µM
Description: National Center for Advancing Translational Sciences (NCATS),
National Institute of Health (NIH), Maryland
Discovery and optimization of novel protein-binding ligands underlies many of the methods and applications of biology, drug discovery, clinical diagnostics, and environmental toxicology. Assays for detecting the interaction of, for example, a molecule with a macromolecular target also referred to here as the target of interest (TOI) is dependent on a compatible output technology. Depending on the nature and knowledge surrounding the TOI, whether a receptor, enzyme, regulatory subunit or scaffold, or a sequence-defined nucleic acid folded into a complex tertiary structure, assay strategies can vary widely.
Here we exploit ligand-biased changes in the structural dynamics of the target protein to control reporter alpha complementation allowing a non-competitive, non-functional, non-separation measure of ligand-target interaction.
Using a chemical library of >1,200 compounds enriched for scaffolds known to be associated with the inhibition of firefly luciferase (FLuc) activity (PubChem AIDs 2309) we first illustrate and compare the Structural Dynamics Response (SDR) assay vs. the standard functional FLuc enzyme assay (2). Secondly, we show the specificity and sensitivity of the SDR for the Abelson tyrosine kinase (ABL1) compared to the serine/threonine protein kinase A, using an enriched chemical library of 128 compounds selected, in part, for activity annotated with ABL1 kinase activity using the Pharos database (3).
(1) A. S. Dixon et al., NanoLuc Complementation Reporter Optimized for Accurate Measurement of Protein Interactions in Cells. ACS Chem Biol 11, 400-408 (2016).
Chemistry & Biology, 19, 1060 - 1072 (2012).
(3) K. J. Kelleher et al., Pharos 2023: an integrated resource for the understudied human proteome. Nucleic Acids Res 51, D1405-D1416 (2023).
PROTOCOL TABLE (as described by Inglese J, Shamu CE and Guy RK. 2007)
SEQUENCE No. (e.g., 1, 2, 3, etc.); […] (e.g., C. elegans, Compounds, Incubation, Read, etc.); VALUE and DESCRIPTION.
1. Reagent. Dispense 4 uL PKA-N-HiBiT enzyme per well at a final enzyme concentration of 10 nM in buffer with 87.5 uM ATP (functional assay) into columns 2-48 of four replicate Greiner 1536-well white,solid bottom high base, medium plates per assay. Dispense respective buffer without enzyme at 4 uL/well in column 1 of assay plates using BioRaptr 2.
2. Compounds. Library compounds added at 23 nL/well by pin transfer. DMSO neutral control and H-89 positive control added at 25 nL/well, transfer by Mosquito dispenser.
3. Incubation. Incubate enzyme and compounds at room temperature for 30 min, protect from light.
4. Reagent. (Functional assay) Transfer 25 nL of kemptide peptide substrate to each well of four replicate kinase assay plates with Mosquito dispenser.
5. Incubation. (Functional assay) Kinase Enzyme incubated with peptide substrate for 3 h at room temperature, protected from light.
6. Reagent. (Functional assay) Add 4 uL/well of Kinase-Glo Plus reagent (Promega) to kinase activity assay plates.
7. Detector. (Functional assay) Luminescence measured using CCD-based camera (ViewLux) with settings as follows: Exposure, 1 sec; Gain, High; Speed, Slow; Binning, 2X.
Inglese J, Shamu CE and Guy RK, Reporting data from high throughput screening of small molecule libraries, Nature Chemical Biology, 2007, 3(8): 438-441. doi.org/10.1038/nchembio0807-438.

Potency, inactive:
CNS(=O)(=O)c1ccc2c(c1)/C(=C/c1[nH]c3c(c1CCCN1CCN(C)CC1)CCCC3)C(=O)N2
CNc1ncc2cc(-c3cc(NC(=O)NCCC(C)(C)C)c(F)cc3C)c(C)nc2n1
Nc1ncc(-c2cnn(CCO)c2)c2scc(-c3ccc(NC(=O)Nc4cccc(F)c4)cc3)c12
CN1CCN(C2CCC(n3cc(-c4ccc(Oc5ccccc5)cc4)c4c(N)ncnc43)CC2)CC1 (stereo not given)
COc1cc2c(N3CCN(C(=O)Nc4ccc(OC(C)C)cc4)CC3)ncnc2cc1OCCCN1CCCCC1
Cc1cc(Nc2ncc3c(n2)N(C)C(=O)N(c2cc(NC(=O)c4cccc(C(F)(F)F)c4)ccc2C)C3)n(C)n1
Cc1cc(-c2cc(O)ccc2Cl)cc2nnc(Nc3ccc(OCCN4CCCC4)cc3)nc12
NC1CCC(Nc2nc(Nc3ccc(C(=O)N4CCCCC4)cc3)c3ncn(-c4cccc(F)c4)c3n2)CC1 (stereo not given)
FC(F)(F)c1ccc(/C=C/c2nc(COc3ccc(CCCCn4ccnn4)cc3)co2)cc1
Cn1ncc(NC(=O)c2nc(-c3c(F)cccc3F)sc2N)c1N1CC[C@@H](N)[C@H](F)CC1
Cc1ccc(C(=O)Nc2ccc(Oc3cc4cnn(C)c4cc3-c3cn[nH]c3)c(F)c2)c(=O)n1-c1ccc(F)cc1
O=c1cc(N2CCOCC2)nc2c3ccccc3ccn12
CN1CCN(CCCNc2ncc(Cl)c(-c3cc4c(C(=O)NC5CC5)cccc4s3)n2)CC1
COC(=O)Nc1ccc(-c2nc(N3CCOCC3)c3cnn(C4CCN(C(=O)OC)CC4)c3n2)cc1
Cc1[nH]c(/C=C2\C(=O)Nc3ccc(S(=O)(=O)Cc4c(Cl)cccc4Cl)cc32)c(C)c1C(=O)N1CCC[C@@H]1CN1CCCC1
Cc1ccc(C(=O)Nc2ccc(CN3CCN(C)CC3)c(C(F)(F)F)c2)cc1C#Cc1cnc2[nH]ncc2c1
C[C@@H](NC(=O)c1ncnc(N)c1Cl)c1ncc(C(=O)Nc2cc(C(F)(F)F)c(Cl)cn2)s1
Cc1c(Cl)cccc1S(=O)(=O)Nc1nc(NCCc2ccccc2)nc2c1CN(Cc1ccccc1)CC2
CCCCCCCCCCCCc1ccc(S(=O)(=O)Nc2nncs2)cc1
Cc1ccc(-n2nc(C(C)(C)C)cc2NC(=O)NCc2cc(F)ccc2Oc2ccc3c(cnn3CCO)c2)cc1
CCN1/C(=C\C(C)=O)Sc2ccc(OC)cc21
O=C(c1cccc(Cl)c1F)N1CCN(Cc2cccc(Nc3nccs3)n2)CC1
O=C(NOCC(O)CO)c1cc(Br)c(F)c(F)c1Nc1ccc(I)cc1F (stereo not given)
c1ccc(-c2oc3ncnc(NC[C@@H]4CCCO4)c3c2-c2ccccc2)cc1
Cc1sc2c(c1C)C(c1ccc(Cl)cc1)=N[C@@H](CC(=O)Nc1ccc(OCCOCCOCCOCCNc3cccc4c3C(=O)N(C3CCC(=O)NC3=O)C4=O)cc1)c1nnc(C)n1-2 (stereo not given in full)
CN1CCN(Cc2ccc(-c3cnc4[nH]cc(-c5ccc6[nH]ccc6c5)c4c3)cc2)CC1
Oc1ccc(-c2ccc(-c3cc(Nc4cccc(CNC5CC5)c4)n[nH]3)cc2)c(O)c1
CSc1cccc(Nc2ncc3cc(-c4c(Cl)cccc4Cl)c(=O)n(C)c3n2)c1
Cc1ccc(NC(=O)N2CCN(c3nc(N)nc4sc(-c5cccnc5)nc34)CC2)cc1
CCN1CCN(Cc2ccc(NC(=O)Nc3ccc(Oc4cc(NC)ncn4)cc3)cc2C(F)(F)F)CC1
O=C(Nc1ccc(OC(F)(F)F)cc1)c1sccc1NCc1ccnc2ccccc12
COc1cc2ncnc(Nc3ccc(F)c(Cl)c3)c2cc1OCCCN1CCOCC1
S=C(NCc1ccc2c(c1)OCO2)N1CCN(c2ncnc3c2oc2ccccc23)CC1
COc1cc(NC(=O)c2cccc(-n3cc(NC(=O)Nc4cccc(C)c4)cn3)c2)cc(OC)c1OC
CCCS(=O)(=O)Nc1ccc(F)c(C(=O)c2c[nH]c3ncc(Cl)cc23)c1F
CCCCNc1ncc2c(-c3ccc(S(=O)(=O)N4CCOCC4)cc3)nn(C3CCC(O)CC3)c2n1 (stereo not given)
Cc1ccc(NC(=O)c2ccc(CN3CCN(C)CC3)cc2)cc1Nc1nc(-c2cccnc2)cs1
COc1ccc(S(=O)(=O)N(C(C)=O)c2ccccc2/C=C/c2cc[n+]([O-])cc2)cc1
C=CC(=O)Nc1cc2c(Nc3ccc(F)c(Cl)c3)ncnc2cc1OCCCN1CCOCC1
CC1(C)OCCn2c1nc1c(N3CCOCC3)nc(-c3cnc(N)nc3)nc12
